According to PubChem BioAssay:
Unmarked numbers belong to inactive results. No rule for the calls is given here.

Target: Pantothenate synthetase (Mycobacterium tuberculosis (strain ATCC 25618 / H37Rv)) (UniProt P9WIL5)
Experiment: Recombinant Mtb pantothenate synthetase (PanC) inhibitors, coupled enzyme, confirmatory (AID 375);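 also: 0% = full reaction with vehicle and 100% = no enzyme background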
Details: coupled enzyme assay; at 10 µM, active compounds read high

Pantothenate synthetase (Mycobacterium tuberculosis (strain ATCC 25618 / H37Rv)), sequence (P9WIL5 whole entry, looked up): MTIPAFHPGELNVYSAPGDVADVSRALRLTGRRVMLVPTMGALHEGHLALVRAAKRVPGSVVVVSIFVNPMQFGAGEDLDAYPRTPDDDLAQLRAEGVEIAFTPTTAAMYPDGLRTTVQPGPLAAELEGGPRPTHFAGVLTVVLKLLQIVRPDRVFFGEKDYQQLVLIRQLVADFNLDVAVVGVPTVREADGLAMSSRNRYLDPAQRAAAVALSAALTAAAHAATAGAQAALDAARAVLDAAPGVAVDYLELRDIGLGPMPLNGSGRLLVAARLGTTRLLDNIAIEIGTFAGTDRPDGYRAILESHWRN

SMILES	inhibition
O=C(CN1C(=O)COCC1=O)N1CCOCC1	0%
CCOc1ccc2nc(SCC(=O)N3CCCCCC3)c(C#N)cc2c1	0%
CC(C)(C)N(Cc1cc2ccccc2[nH]c1=O)C(=O)C1CCCCC1	3%
CCOC(=O)N1CCN(Cc2nc3c(c(=O)[nH]c(=O)n3C)n2Cc2cc(C)ccc2C)CC1	0%
COc1ccc(CNS(=O)(=O)c2ccc3oc(C(=O)O)c(C)c3c2)cc1	0%
N#Cc1c(NC(=O)c2ccc(Br)o2)n(-c2ccccc2)c2nc3ccccc3nc12	2%
COC(=O)c1ccccc1NC(=O)CC(NCc1ccccc1)C(=O)O (stereo not given)	0%
COC(=O)Cn1c(CCS(=O)(=O)c2ccc(C)cc2)nc2ccccc21	1%
CCCOC(=O)C1C2C=CC3(CN(c4cccc(Cl)c4)C(=O)C13)O2 (stereo not given)	0%
O=S(=O)(NCCc1csc(-c2ccccc2)n1)c1ccc2c(c1)OCCO2	4%
N#Cc1c(N)nc(SCc2ccncc2)c(C#N)c1-c1cccs1	11%
C/C(=N\O)C(C)/[N+]([O-])=C/c1nc(C)c(C)n1O (stereo not given)	0%
CCC1C(=O)N=C(SCC(=O)Nc2cccc3ccccc23)NC1=O (stereo not given)	0%
O=C(COC(=O)c1cc(S(=O)(=O)N2CCOCC2)ccc1O)NCC1CCCO1 (stereo not given)	15%
O=C(CSc1nnc(C2COc3ccccc3O2)o1)N1CCCc2ccccc21 (stereo not given)	0%
CCSc1nc(N)c(C#N)c(-c2ccccc2Cl)c1C#N	6%
CCCCn1cnc2c1c(=O)n(C)c(=O)n2C	2%
O=C(COc1ccccc1Cl)NCCCN1CCOCC1	0%
COc1cccc(C2=NOC(C(=O)N3CCc4ccccc4C3)C2)c1 (stereo not given)	0%
CCCCOC(=O)Cn1c(=O)oc2ccc(C)cc21	0%

SMILES	inhibition
O=C(CSc1nc2ccccc2s1)N1CCOCC1	0%
CCOc1cc(C)c(C(C)C)cc1S(=O)(=O)N1CCN(C)CC1	0%
CCOc1ccc(S(=O)(=O)N(C)C)cc1-c1nc2c(C(C)(C)C)nn(C)c2c(=O)[nH]1	0%
CCn1c2ccccc2c2cc(N)ccc21	0%
CC(C)Cn1c(CN2CCCCC2C)nc2c1c(=O)n(C)c(=O)n2C (stereo not given)	0%
O=C(c1ccccc1-c1ccccc1)N1CCN(c2ccccn2)CC1	0%
COc1ccccc1NCN1C(=O)CCC1=O	3%
COCn1c(COc2ccccc2)nc2ccccc21	0%
CC(=O)O[C@H]1C(=O)[C@]2(C)[C@H]([C@H](OC(=O)c3ccccc3)[C@]3(O)C[C@H](OC(=O)[C@H](O)[C@@H](NC(=O)c4ccccc4)c4ccccc4)C(C)=C1C3(C)C)[C@]1(OC(C)=O)CO[C@@H]1C[C@@H]2O	9%
COc1cccc(-c2cc(C(=O)Nc3c(C)nn(Cc4ccccc4)c3C)no2)c1	0%
CC(C)NC(=O)CSc1nc2ccccc2n1-c1ccccc1	1%
CN(C)C(=O)C12CCC(C)(c3nc4ccccc4nc31)C2(C)C (stereo not given)	4%
CCCCn1cnc2c(cnn2-c2ccc(Cl)cc2)c1=O	6%
CCOC(=O)c1[nH]c(C)c(C(=O)Nc2ccccc2C)c1C	0%
COC1=CC(=O)CC(C)C12Oc1c(Cl)c(OC)cc(OC)c1C2=O (stereo not given)	0%
CSCCC(NC(=O)c1ccco1)C(=O)O (stereo not given)	0%
Cc1nc(SCC(=O)Nc2ccccc2C(F)(F)F)c2c(=O)n(C)c(=O)n(C)c2n1	4%
CCOc1ccc2nc(Nc3nc4c(c(=O)[nH]3)CCC4)nc(C)c2c1	0%
CCOC(=O)C(NC(C)=O)(NS(=O)(=O)c1ccccc1)C(F)(F)F (stereo not given)	2%
O=C(COn1nnc2ccc(C(F)(F)F)cc21)Nc1nnc(-c2ccccc2)o1	0%
